This is a sample that favours compounds with a hit; in the whole collection about 3.9% have one here.
Yeast superoxide = caloric restriction mimetics inhibiting age-related superoxide in yeast | S. cerevisiae aged cells, superoxide DHE fluorescence; hits give low values | superoxide response (% of plate mean), % at 10 µM | AID 2690 | 0.18% of 330,000 active;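 active = superoxide response under a set limit, about three screen SD below normal, cut at about 65% in these data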;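 note: yeast aged for seven days with compound at 30 °C before DHE staining; 100% = average MFI of all compound-treated wells on the plate with controls excluded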
HIF act = HIF pathway transcriptional activation. 0.32% of 300,000 active. activation, % at 7.5 µM (by protocol). U2OS HRE-luciferase reporter, luminescence; normalized: DMSO 0%, desferrioxamine 100%;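 active = mean activation of at least 10% of the iron chelator positive control signal, with at least half of replicates also reaching 10%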
PLC-beta3 inh = inhibitors of human phospholipase C beta3; AID 720704; inhibition, % at 12.2 µM; Purified PLC-beta3, fluorogenic substrate, fluorescence; Q01970; 0.18% of 370,000 active; in the data active = inhibition above about 11%;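 note: 0% = median of compound wells on plate and 100% = full blocker control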
PLC-gamma1 inh = PLC-gamma1 (human) inhibition, primary screen; purified PLC-gamma1, fluorogenic substrate, fluorescence; inhibition, % at 12.2 µM; AID 720700; 0.84% of 370,000 active; in the data active = inhibition above about 9.5%
HGIII-sPLA2 inh = Blocks human group III sPLA2 activity. Q9NZ20. QFRET BODIPY PC-A2 liposome hydrolysis, fluorescence. inhibition, % at 12.2 µM. 0.56% of 370,000 active. AID 743126;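 active = inhibition above mean plus 3 SD of compounds lying within the high and low control bounds, cut at about 19% in these data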;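 note: 0% = median of test compound wells and 100% = no enzyme DMSO wells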
Target sequence (Q9NZ20 whole entry, looked up): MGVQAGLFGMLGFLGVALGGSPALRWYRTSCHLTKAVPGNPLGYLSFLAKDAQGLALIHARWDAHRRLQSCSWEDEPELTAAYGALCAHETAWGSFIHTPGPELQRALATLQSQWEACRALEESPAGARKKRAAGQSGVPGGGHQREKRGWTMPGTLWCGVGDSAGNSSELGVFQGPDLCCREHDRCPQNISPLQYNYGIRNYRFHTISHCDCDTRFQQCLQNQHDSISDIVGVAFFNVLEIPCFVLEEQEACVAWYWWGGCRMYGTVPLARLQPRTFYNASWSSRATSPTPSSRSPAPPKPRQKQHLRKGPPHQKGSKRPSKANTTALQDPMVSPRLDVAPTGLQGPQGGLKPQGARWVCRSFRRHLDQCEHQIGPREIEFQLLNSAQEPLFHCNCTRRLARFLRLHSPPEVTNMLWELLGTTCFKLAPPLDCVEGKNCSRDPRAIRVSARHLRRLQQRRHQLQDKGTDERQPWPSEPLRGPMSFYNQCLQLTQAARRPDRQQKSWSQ
AHR activator = human AHR activation; P35869; AHR-responsive luciferase reporter cells, luminescence; activation, % at 5 µM; 2.5% of 320,000 active; AID 2796; in the data active = activation above about 47%;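 note: 0% = vehicle wells and 100% = reference agonist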
An asterisk follows results filed as active.

`CC(C)n1cc(/C=C2/SC(=O)N(CC(=O)N3CCCC3)C2=O)c2ccccc21` gave Yeast superoxide 123, HIF act 1, PLC-beta3 inh 1, PLC-gamma1 inh 0, HGIII-sPLA2 inh -3 and AHR activator 7.
Screening CC(C)C[C@H]1CN(CCCC[C@H]2CNC(=O)C(=O)N2Cc2ccccc2)C(=O)C(=O)N1CCc1ccc(O)cc1 returned PLC-beta3 inh 1, PLC-gamma1 inh 2 and HGIII-sPLA2 inh -6.
Screening COc1ccc(/C=N/NC(=S)Nc2ccccc2[N+](=O)[O-])cc1O returned Yeast superoxide 88, HIF act 2, PLC-beta3 inh -7, PLC-gamma1 inh -6, HGIII-sPLA2 inh 20* and AHR activator 20.
`CN1/C(=C\C=O)C(C)(C)c2ccccc21` gave Yeast superoxide 98, HIF act -1, PLC-beta3 inh -15, PLC-gamma1 inh -7, HGIII-sPLA2 inh 2 and AHR activator 64*.
For O=[N+]([O-])c1ccc(O)c(C=Nc2cccc3ccccc23)c1 the results were Yeast superoxide 112, HIF act -1, PLC-beta3 inh -49, PLC-gamma1 inh -34, HGIII-sPLA2 inh -7 and AHR activator 52*.
`COC(=O)c1oc2ccccc2c1NC(=O)CN1CCCC1` gave Yeast superoxide 100, HIF act -1, PLC-beta3 inh 2, PLC-gamma1 inh 5, HGIII-sPLA2 inh -3 and AHR activator 54*.
For Cc1ccc(NC(=O)C2CCN(S(=O)(=O)c3ccc4c(c3)C(C)(C)C(=O)N4C)CC2)c(C)c1 the results were Yeast superoxide 101, HIF act 0, PLC-beta3 inh 1, PLC-gamma1 inh -1, HGIII-sPLA2 inh 1 and AHR activator 0.
Screening CC(=O)Nc1ccc(O)c(-c2nc3ccccc3s2)c1 returned Yeast superoxide 102, HIF act 3, PLC-beta3 inh inactive, PLC-gamma1 inh inactive, HGIII-sPLA2 inh -5 and AHR activator 72*.
`COc1cc(OC)cc(C(=O)N(CCCN2C(=O)c3cccc4cccc(c34)C2=O)c2cccc(OC)c2)c1` gave Yeast superoxide 88, HIF act -1, PLC-beta3 inh -11, PLC-gamma1 inh -7, HGIII-sPLA2 inh -23 and AHR activator 103*.
Screening CCCCN(CC)c1nc(-c2ccncc2)nc2ccccc12 returned Yeast superoxide 91, HIF act 1, PLC-beta3 inh -48, PLC-gamma1 inh -38, HGIII-sPLA2 inh -5 and AHR activator 73*.
Screening CC(C)n1nnnc1C1(C)CSCC(=O)N1Cc1cccc(F)c1 (configuration not stated) returned PLC-beta3 inh 0, PLC-gamma1 inh -1 and HGIII-sPLA2 inh 0.
Cc1nc(NCCCN2CCOCC2)c2cnn(-c3ccccc3)c2n1 was read as PLC-beta3 inh 7, PLC-gamma1 inh -1 and HGIII-sPLA2 inh 1.
Screening c1ccc(N/N=C(\Cc2nc3ccccc3[nH]2)c2ccccc2)cc1 returned Yeast superoxide 93, HIF act 2, PLC-beta3 inh -83, PLC-gamma1 inh -72, HGIII-sPLA2 inh -4 and AHR activator 149*.
`CCCCOCCCNC(=O)C[C@H]1C[C@@]2(C(=O)OCC)CCCC3=C2N(CCC3)C1=O` gave PLC-beta3 inh 8, PLC-gamma1 inh 5 and HGIII-sPLA2 inh 2.
Screening O=C(N/N=C/c1cn[nH]c1-c1ccccc1)c1ccco1 returned Yeast superoxide 79, HIF act 0, PLC-beta3 inh -4, PLC-gamma1 inh 2, HGIII-sPLA2 inh -2 and AHR activator 65*.
Screening Cn1ccc(-c2ccccc2)n1 returned Yeast superoxide 100, HIF act 0, PLC-beta3 inh -5, PLC-gamma1 inh -1, HGIII-sPLA2 inh 7 and AHR activator -1.
`O=C(c1ccccc1Cl)c1c(O)c2ccccc2oc1=O` gave Yeast superoxide 102, HIF act 0, PLC-beta3 inh -12, PLC-gamma1 inh 0, HGIII-sPLA2 inh 12 and AHR activator 55*.
`O=C(CSc1ncnc2c1oc1ccccc12)Nc1ccccc1F` gave Yeast superoxide 100, HIF act 0, PLC-beta3 inh -2, PLC-gamma1 inh 2, HGIII-sPLA2 inh 0 and AHR activator 0.
Screening Oc1ccccc1-c1nnc(-c2ccc(C(F)(F)F)cc2)o1 returned Yeast superoxide 111, HIF act -18, PLC-beta3 inh -21, PLC-gamma1 inh -18, HGIII-sPLA2 inh -4 and AHR activator 52*.
`CCOc1ccc(-n2c(SCC(=O)Nc3ccc(S(=O)(=O)Nc4nccs4)cc3)nnc2-c2ccc(C(C)(C)C)cc2)cc1` gave PLC-beta3 inh 1, PLC-gamma1 inh 5 and HGIII-sPLA2 inh -78.
CCOc1ccc2ccccc2c1/C=N/NC(=O)c1cc(C)[nH]n1 was read as Yeast superoxide 98, HIF act 0, PLC-beta3 inh -10, PLC-gamma1 inh 0, HGIII-sPLA2 inh 2 and AHR activator 12.
For CCCC(=O)N=c1sc2c(OC)ccc(OC)c2n1C the results were Yeast superoxide 108, HIF act 0, PLC-beta3 inh -6, PLC-gamma1 inh 0, HGIII-sPLA2 inh -3 and AHR activator 3.
Screening S=C(NC1CCCC1)N1CCN(c2ccccn2)CC1 returned Yeast superoxide 117, HIF act -8, PLC-beta3 inh -1, PLC-gamma1 inh 0, HGIII-sPLA2 inh 4 and AHR activator 57*.
For O=C(Nc1cccc(F)c1)Nc1ccc2c(c1)OCO2 the results were Yeast superoxide 97, HIF act 4, PLC-beta3 inh 0, PLC-gamma1 inh 2 and HGIII-sPLA2 inh -26.
Screening Cc1[nH]c2ccccc2c1CC(=O)Nc1ccc(Nc2cccnc2)c(-c2ccc(C(C)(C)C)cc2)c1 returned PLC-beta3 inh -4, PLC-gamma1 inh -4 and HGIII-sPLA2 inh 1.
`O=C1C(NS(=O)(=O)c2ccccc2)=C(N2CCN(c3ccc(F)cc3)CC2)C(=O)c2ccccc21` gave Yeast superoxide 143, HIF act 0, PLC-beta3 inh -4, PLC-gamma1 inh 2, HGIII-sPLA2 inh 10 and AHR activator 66*.
O=C(Nc1c(C(=O)C2CC2)oc2ccccc12)c1ccc(Cl)cc1 was read as Yeast superoxide 107, HIF act -2, PLC-beta3 inh -5, PLC-gamma1 inh -1, HGIII-sPLA2 inh 17 and AHR activator 13.
`COc1ccccc1C(=O)Nc1sc2c(c1C(N)=O)CCCC2` gave Yeast superoxide 82, HIF act 1, PLC-beta3 inh -111, PLC-gamma1 inh -95, HGIII-sPLA2 inh 17 and AHR activator 55*.
`COc1ccc(/C=N/NC(=O)c2ccccc2NC(=O)c2ccco2)c(OC)c1` gave Yeast superoxide 97, HIF act 0, PLC-beta3 inh -12, PLC-gamma1 inh -7, HGIII-sPLA2 inh 2 and AHR activator 12.
